This is an account of results in PubChem BioAssay (NCATS).

The target of assay [1] is Cytochrome P450 3A7 (Homo sapiens) (UniProt P24462). Put plainly: Cytochrome P450 family 3 subfamily A member 7 (CYP3A7) small molecule antagonists: luciferase biochemical qHTS assay (AID 1963596). Note: % is set by controls: 0 for no effect and ±100 for the full control effect; nearly all actives have a fitted effect of over 40% in size. The procedure, abridged:
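Luminescence read-out (relative luminescence units) after 20 min with detection reagent, which stops the reaction. Enzyme, proluciferin substrate and compound preincubated 10 min, RT; NADPH regeneration system then started 1 h reaction. Ketoconazole as positive control.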
(In general: Quantitative high-throughput screening tests each substance at several concentrations.)

Assay [2] in a line: Viability qHTS for spleen associated tyrosine kinase inhibitor (SYKi) drug resistant MV4-11 cells (AID 1963824). Note: nearly all actives have a fitted effect of over 35% in size. Note: potency is the fitted concentration of half-maximal effect. Put shortly: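 SYK inhibitor-resistant MV4-11 AML cells, 500 per well, added to predispensed compounds and incubated 72 hr at 37 C, 5% CO2. Viability measured by CellTiter-Glo luminescence after 10 min at room temperature.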
Assay [3] in a line: Quantitative highthroughput screen to assess conditional lethalithy of NOMO1 cells grown in RPMI1640 with untreated serum (RPMI+s) (AID 1963876).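 For Viability: 100% = DMSO wells and 0% = empty wells without cells.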 Note: nearly all actives have a fitted effect of over 35% in size. Note: potency is the fitted concentration of half-maximal effect. Put shortly: (§1)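 Each medium arm—HPLM with 10% dialyzed FBS, or RPMI1640 with 5 mM glucose and 10% untreated or dialyzed FBS—was screened against an 11-point, 3-fold compound titration for 48 h at 37 °C, with CellTiter-Glo luminescence as endpoint.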

Assay [4] can be described thus: Quantitative highthroughput screen to assess conditional lethalithy of NOMO1 cells grown in RPMI1640 with dialyzed fetal bovine serum (RPMI+ds) (AID 1963877).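 For Viability: series mostly up to about 46 µM; 100% = DMSO control wells and 0% = empty wells.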 Note: nearly all actives have a fitted effect of over 30% in size. Note: potency is the fitted concentration of half-maximal effect. Put shortly: as §1
Assay [5] in a line: Quantitative highthroughput screen to assess conditional lethalithy of NOMO1 cells grown in Human Plasma-Like Medium with dialyzed fetal bovine serum (HPLM+ds) (AID 1963878).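 For Viability: 100% = DMSO wells and 0% = empty wells on each plate.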 Note: nearly all actives have a fitted effect of over 35% in size. Note: potency is the fitted concentration of half-maximal effect. The procedure, abridged:
as §1

The nature of assay [6]: Quantitative highthroughput screen to assess conditional lethalithy of P12 Ichikawa cells grown in Human Plasma-Like Medium with dialyzed fetal bovine serum (HPLM+ds) (AID 1963879). For Viability: series mostly up to about 46 µM. Note: nearly all actives have a fitted effect of over 35% in size. Note: potency is the fitted concentration of half-maximal effect. The note with it: Potency: viability. The procedure, abridged:
as §1

Assay [7] is described as follows: Quantitative highthroughput screen to assess conditional lethalithy of P12 Ichikawa cells grown in RPMI1640 with dialyzed fetal bovine serum (RPMI+ds) (AID 1963880).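 For Viability: 100% = DMSO wells and 0% = empty wells on each plate.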 Note: nearly all actives have a fitted effect of over 35% in size. Note: potency is the fitted concentration of half-maximal effect. As to conditions: Potency: P12-Ichikawa viability. Put shortly: as §1
Assay [8] can be described thus: Quantitative highthroughput screen to assess conditional lethalithy of P12 Ichikawa cells grown in RPMI1640 with untreated serum (RPMI+s) (AID 1963881).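 For Viability: series mostly up to about 46 µM; 100% = DMSO wells and 0% = empty wells without cells.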 Note: nearly all actives have a fitted effect of over 35% in size. Note: potency is the fitted concentration of half-maximal effect. The note with it: Potency: viability. The procedure, abridged: as §1
A short description of assay [9]: Cellular viability qHTS for adrenocortical cancer (ACC) cell line SW-13 (AID 1963989).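 For activity (max response): cells grown in serum-free medium with ITS supplement; % is set by controls: 0 for no effect and ±100 for the full control effect.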 Note: nearly all actives have a fitted effect of over 65% in size. Note: potency is the fitted concentration of half-maximal effect. The note with it: SW-13 ACC cells viability, CellTiter-Glo, 48 h; activity (max response): stronger effect = lower value. The procedure, abridged:
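Viability was read as CellTiter-Glo luminescence after 48 h compound treatment (up to 46 uM final) of SW-13 cells grown serum-free; titration curves were fit with a four-parameter logistic model to give IC50 and efficacy.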

Assay [10] can be described thus: Cellular viability qHTS for adrenocortical cancer (ACC) cell line NCI-H295R (AID 1963990). Note: nearly all actives have a fitted effect of over 60% in size. Note: potency is the fitted concentration of half-maximal effect. The procedure, abridged:
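CellTiter-Glo ATP luminescence, read 48 h after compound addition, measured viability of NCI-H295R adrenocortical cells grown serum-free with ITS. Final concentrations spanned up to 46 uM. Data normalized to DMSO and doxorubicin, fitted for IC50 and maximal response.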

Assay [11] in a line: Quantitative highthroughput screen to assess conditional lethalithy of SEM cells grown in Human Plasma-Like Medium with dialyzed fetal bovine serum (HPLM+ds) (AID 1963882). For Viability: series mostly up to about 46 µM. Note: nearly all actives have a fitted effect of over 35% in size. Note: potency is the fitted concentration of half-maximal effect. Put shortly:
as §1

The nature of assay [12]: Quantitative highthroughput screen to assess conditional lethalithy of SEM cells grown in RPMI1640 with dialyzed fetal bovine serum (RPMI+ds) (AID 1963884).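 For Viability: series mostly up to about 46 µM; 100% = DMSO control wells and 0% = empty wells without cells.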 Note: nearly all actives have a fitted effect of over 35% in size. Note: potency is the fitted concentration of half-maximal effect. Put shortly:
as §1

The nature of assay [13]: Quantitative highthroughput screen to assess conditional lethalithy of SEM cells grown in RPMI1640 with unreated serum (RPMI+s) (AID 1963883).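 For Viability: 100% = DMSO wells and 0% = empty wells without cells.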 Note: nearly all actives have a fitted effect of over 35% in size. Note: potency is the fitted concentration of half-maximal effect. The procedure, abridged:
as §1

“And” between values parts separate entries of the source, which are not always exact repeats. Equal entries are not always repeated. Records with an inconclusive call do not appear. Values without a mark were called inactive. The source made the active and inactive calls. Calls come from the whole dose curve; as a rule, active = well fitted curve in the direction sought with a large enough effect; inconclusive = small, poorly fitted or top-dose-only effect, or another doubt; inactive = no such curve, though single readings can be large; an effect the other way counts as inactive or inconclusive.

Cytochrome P450 3A7 (Homo sapiens), sequence (P24462 whole entry, looked up): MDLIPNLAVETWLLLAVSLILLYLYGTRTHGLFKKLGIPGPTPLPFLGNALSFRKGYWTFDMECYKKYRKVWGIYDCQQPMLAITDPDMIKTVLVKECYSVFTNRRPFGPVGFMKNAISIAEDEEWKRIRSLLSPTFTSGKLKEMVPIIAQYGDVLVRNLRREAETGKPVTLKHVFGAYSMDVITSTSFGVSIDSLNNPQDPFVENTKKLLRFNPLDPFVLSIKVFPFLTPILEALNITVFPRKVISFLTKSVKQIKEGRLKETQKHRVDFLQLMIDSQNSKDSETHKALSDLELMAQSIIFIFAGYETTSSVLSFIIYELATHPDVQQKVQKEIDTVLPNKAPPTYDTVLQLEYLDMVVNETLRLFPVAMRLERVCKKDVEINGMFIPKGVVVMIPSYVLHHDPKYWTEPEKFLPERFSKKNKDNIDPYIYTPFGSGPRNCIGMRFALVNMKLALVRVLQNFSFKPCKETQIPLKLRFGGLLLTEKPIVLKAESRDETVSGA

With `CN[C@@H](C)C(=O)N[C@H]1CN(C(=O)CC(C)C)CC[C@H]2CC[C@@H](C(=O)NC(c3ccccc3)c3ccccc3)N2C1=O`, the Potency result in assay [1] and in assay [10] was “inactive” in each case. In addition, the Potency in [2] is 5.8 µM (active) and 2.35 µM (active); in assay [3], 1.32 µM (active); in [4], 2.64 µM (active); in assay [5], 1.05 µM (active); in [6] it was 8.33 µM (active); in assay [7] it was 11.8 µM (active). Further, the Potency in assay [8] is 8.33 µM (active). The activity (max response) in assay [9] is -12.1%.

In the case of `Cc1oc(=O)oc1CN1CCN(c2cc3c(cc2F)c(=O)c(C(=O)O)c2n3C(C)S2)CC1` (stereo unspecified), the Potency result in assay [1], in assay [3], in [4], in [7], in assay [8] and in assay [10] was “inactive” in each case. For the same compound, the Potency in assay [2] is 18.6 µM (active). The activity (max response) in [9] was 4.83% and 4.68%.

One may read the viability as a read-out of living cells in per cent, often relative to untreated cells. For `COc1ccc(CC2c3cc(OC)c(OC)cc3CC[N+]2(C)CCC(=O)OCCCCCOC(=O)CC[N+]2(C)CCc3cc(OC)c(OC)cc3C2Cc2ccc(OC)c(OC)c2)cc1OC` (stereo unspecified), in assay [1], the Potency entry was “inactive”. Also, the Potency in assay [2] was 18.6 µM (active); in assay [3], 3.68 µM (active); in assay [4], 4.63 µM (active); in [5], 1.64 µM (active). Also, the viability in assay [6] is 93.9% [at 5.15 µM]; in assay [7] it was 106% [at 5.15 µM]; in assay [8], 89.9% [at 5.15 µM]. For the same compound, the activity (max response) in assay [9] is -11.7%.

Take `CN(C)C/C=C/C(=O)Nc1ccc(C(=O)Nc2cccc(Nc3ncc(Cl)c(-c4c[nH]c5ccccc45)n3)c2)cc1`: the Potency result in assay [1] is “inactive”. The Potency in assay [2] is 10.3 nM (active) and 18.6 nM (active); in assay [3], 0.331 µM (active); in assay [4] it was 0.263 µM (active); in assay [5] it was 0.263 µM (active); in [6] it was 0.331 µM (active); in assay [7] it was 0.331 µM (active). Also, the Potency in assay [8] was 0.331 µM (active); in assay [11], 0.209 µM (active); in assay [12] it was 0.166 µM (active); in assay [9] it was 0.282 µM (active); in [10], 0.562 µM (active).

As to `CCNC(=O)Nc1ccc2ncc(Nc3ccc(C)cc3)nc2n1`, the Potency entry in assay [1], in assay [2], in assay [7] and in assay [8] was “inactive” throughout.

Turning to `CC(C[N+](C)(C)C)OC(N)=O` (stereo unspecified), the Potency result in assay [1], in assay [2], in assay [3], in assay [4], in assay [5] and in assay [6] was “inactive” throughout. The Potency entry in assay [7], in assay [8], in assay [11], in assay [13], in [12] and in [10] was “inactive” each time. In [9], the activity (max response) is 2.28% and -2.17%.

As for `CCc1nc(-c2cccc(C)c2)c(-c2ccnc(NC(=O)c3ccccc3)c2)s1`, the Potency entry in assay [1], in assay [3], in [4] and in assay [11] was “inactive” in each case. The Potency in assay [2] was 20.6 µM (active); in assay [9], 25.1 µM (active); in [10] it was 28.2 µM (active).

Turning to `C[C@@H]1CN(c2c(F)c(N)c3c(=O)c(C(=O)O)cn(C4CC4)c3c2F)C[C@H](C)N1`, the Potency result in [1], in assay [2], in assay [3], in assay [4], in [6] and in assay [10] was “inactive” each time. Moreover, in [9], the activity (max response) was -1.88%.

In the case of `CS(=O)c1ccc(-c2nc(-c3ccc(F)cc3)c(-c3ccncc3)[nH]2)cc1` (stereo unspecified), the Potency result in assay [1] and in assay [10] was “inactive” each time. Moreover, the Potency is 20.6 µM (active) in assay [2]; 6.79 µM (active) in assay [4]; 6.05 µM (active) in assay [5]; 9.59 µM (active) in [6]; 8.55 µM (active) in assay [7]; 7.62 µM (active) in [11]. The Potency in assay [13] is 2.41 µM (active).

On to `COc1ccccc1OCC(O)COC(N)=O` (stereo unspecified), for which the Potency entry in [1], in assay [2], in assay [3], in assay [4], in [7] and in assay [8] was “inactive” throughout. The Potency result in assay [11], in [13], in [12] and in assay [10] was “inactive” throughout. Further, the activity (max response) in assay [9] is -1.45%.

Consider `CCCN[C@H]1CCc2nc(N)sc2C1`, for which the Potency result in assay [1], in assay [3], in [4], in [5], in assay [6] and in assay [7] was “inactive” in each case. In addition, the Potency result in [8], in [11], in assay [13], in [12] and in assay [10] was “inactive” in each case. In addition, in [2], the Potency is 4.17 µM (active). The activity (max response) in [9] was -1.3% and 3.21%.

`O=c1c(O)c(-c2ccc(O)cc2O)oc2cc(O)cc(O)c12`: the Potency result in assay [1], in assay [2], in assay [3], in [4] and in [10] was “inactive” each time. Moreover, the activity (max response) in [9] was 14.7%.

Regarding `Nc1ncn([C@H]2C[C@H](O)[C@@H](CO)O2)c(=O)n1`, the Potency result in assay [1] was “inactive”. Also, the Potency in assay [2] is 4.68 µM (active); in [11], 2.96 µM (active); in assay [13], 2.64 µM (active). Besides, the activity (max response) in assay [9] is -13% and -6.12%.

Turning to `CNS(=O)(=O)Cc1ccc2[nH]cc(CCN(C)C)c2c1`, the Potency entry in assay [1], in assay [2], in assay [3], in assay [4], in assay [5] and in assay [6] was “inactive” each time. The Potency entry in assay [7], in assay [8], in assay [11], in assay [13] and in [12] was “inactive” throughout. Further, the activity (max response) in assay [9] is 3.13%.
